cytoskel mod: alters cytoskeleton assembly in HUVEC cells | HUVEC TNFa F-actin phalloidin imaging, high content | inhibition, % at 2 µM | 91,000 compounds, 0.18% hits | AID 836;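 active means inhibition above the batch mean plus 3 SD and confirmed as a hit by visual image inspection, cut at about 30% in these data, passing the limit was not always enough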
CYP2C19 inh: inhibitors of human CYP2C19 | P33261 | CYP2C19 Supersomes, luciferin-H EGE luminescence, 30 min | inhibition, % at 5 µM | 96,000 compounds, 21% hits;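 active means CYP2C19 inhibition above a set limit at 5 µM in the primary screen, cut at about 50% in these data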
Target sequence (P33261 whole entry, looked up): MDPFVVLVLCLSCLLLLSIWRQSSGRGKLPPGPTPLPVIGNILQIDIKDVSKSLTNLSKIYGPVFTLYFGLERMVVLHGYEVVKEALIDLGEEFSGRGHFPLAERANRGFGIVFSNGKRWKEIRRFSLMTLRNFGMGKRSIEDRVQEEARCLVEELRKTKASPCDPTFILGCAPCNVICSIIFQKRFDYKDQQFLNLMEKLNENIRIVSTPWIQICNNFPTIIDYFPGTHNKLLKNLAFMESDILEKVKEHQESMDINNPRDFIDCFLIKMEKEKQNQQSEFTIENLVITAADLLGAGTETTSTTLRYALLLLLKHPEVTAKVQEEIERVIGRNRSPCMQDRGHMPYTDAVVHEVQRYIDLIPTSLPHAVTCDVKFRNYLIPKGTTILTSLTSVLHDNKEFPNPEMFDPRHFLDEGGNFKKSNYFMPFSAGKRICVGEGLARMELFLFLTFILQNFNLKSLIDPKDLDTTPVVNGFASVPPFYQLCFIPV
E-sel TNF inh: TNF alpha driven E-selectin expression inhibition; HUVEC TNFa-induced E-selectin immunofluorescence, high content; inhibition, % at 2 µM; 120,000 compounds, 0.71% hits;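 active means inhibition above the batch mean plus 3 SD, and confirmed as a hit on visual image review, cut at about 43% in these data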
CYP2C9 inh: human CYP2C9 inhibition; P11712; CYP2C9 Supersomes, luciferin-H conversion, luminescence; inhibition, % at 5 µM; 96,000 compounds, 20% hits; AID 777;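 active means blocking of liver enzyme CYP2C9 beyond about 50% at 5 µM, limit read from the data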
CYP2C19 activ: increases human CYP2C19 enzyme activity; P33261; recombinant CYP2C19, luciferin-H EGE luminescence; stronger effect = higher value; 0 = fully inhibited enzyme, 1 = untreated enzyme; activation factor at 5 µM; 96,000 tested, under 10 active; AID 1025;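 active means activation factor of at least 2 at 5 µM in the primary screen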
CYP2C9 activ: activators of human CYP2C9; recombinant CYP2C9, luciferin-H conversion, luminescence; stronger effect = higher value; factor 1 = untreated enzyme, 0 = blocked; 96,000 compounds, 1.4% hits; P11712; activation factor at 5 µM;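 active means activation factor of 2 or more for CYP2C9 at a 5 µM dose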
A number is an active result; - = inactive; . = no result shown. Sampled rows, rich in hits. Any-hit rate of the full collection: about 22%.

SMILES	cytoskel mod	CYP2C19 inh	E-sel TNF inh	CYP2C9 inh	CYP2C19 activ	CYP2C9 activ
CCOC(=O)Cn1c(=O)oc2cc(S(=O)(=O)N3CCn4c3nc3ccccc34)ccc21	-	-	.	-	-	-
CCCOc1ccc(N2C(=O)CC(SC(=N)N3N=C(c4ccccc4)CC3c3ccccc3)C2=O)cc1 (configuration not stated)	.	.	-	.	.	.
CCOC(=O)/C(C#N)=C/c1cc(C)n(-c2ccccc2)c1C	-	52	-	54	-	-
COc1ccc(OC(=O)c2cc(S(=O)(=O)N3CCCC3)ccc2Cl)cc1	-	-	-	-	-	-
COc1ccc(C)cc1S(=O)(=O)N(CC(=O)Nc1ccc2c(c1)OCCO2)Cc1ccccc1	-	100	-	98	-	-
CCCCCCCc1c(C)nc(N2CCOCC2)[nH]c1=O	.	51	-	74	-	-
COC(=O)c1cc(C#N)c(Oc2cccc(C)c2C)nc1C	-	-	-	-	-	-
COc1ccc(CCNS(=O)(=O)c2ccc3c(c2)n(C)c(=O)c(=O)n3C)cc1OC	-	-	-	-	-	-
CC(=O)Nc1ccc2nc(SCC(=O)Nc3ccc(N4CCOCC4)c(Cl)c3)sc2c1	-	-	-	76	-	-
Cc1cc(C)n(-c2ccc(F)cc2CN2CCN(C3CCCC3)C(CCO)C2)n1 (configuration not stated)	.	.	-	.	.	.
Cn1c(Cc2cccs2)nnc1SCc1nc2ccccc2[nH]1	.	59	-	-	-	-
COc1ccc(/C=C2\SC(=O)N(CCNC(=O)C3CC(=O)N(c4ccccc4)C3)C2=O)cc1 (configuration not stated)	-	-	-	59	-	-
O=C(Nc1cnc2ccccc2c1)c1ccncc1	-	86	-	70	-	-
Cc1cccc2c(C(=O)O)cc(-c3cccnc3)nc12	.	.	-	.	.	.
CC(Cc1cccs1)NC(=O)Nc1ccc(F)cc1 (configuration not stated)	.	87	-	-	-	-
CCCCSc1nnc(CNC(=O)C23CC4CC(CC(C4)C2)C3)n1Cc1ccccc1	.	.	-	.	.	.
CCCCn1nc2cc(C(=O)NC3CCc4ccccc43)ccc2c1OCC (configuration not stated)	-	-	.	56	-	-
Nc1ccc2nc(-c3ccccc3)sc2c1	-	72	-	51	-	-
O=C(OCCNc1ncc(C(F)(F)F)cc1Cl)c1ccc(S(=O)(=O)N2CCOCC2)cc1	-	69.1	.	-	-	-
Cn1c(=O)c2c(nc(SCC(=O)NCc3ccc4c(c3)OCO4)n2Cc2ccc(Cl)cc2)n(C)c1=O	-	.	-	.	.	.
CCS(=O)(=O)N1Cc2ccccc2CC1C(=O)Nc1nnc(C2CC2)s1 (configuration not stated)	.	.	-	.	.	.
O=C1Nc2ccccc2/C1=C/C(=O)c1cccs1	-	-	-	-	-	2.5
Cn1c(=O)[nH]c(=O)c2c1nc(SCCO)n2CC(O)COc1ccccc1 (configuration not stated)	.	.	-	.	.	.
